Source: PubChem BioAssay (Sanford-Burnham Center for Chemical Genomics)
CYP2C19 inh: blocks human cytochrome P450 2C19; CYP2C19 Supersomes, luciferin-H EGE luminescence, 30 min; inhibition, % at 5 µM; P33261; actives 21% (n = 96,000);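 active means CYP2C19 inhibition above a set limit at 5 µM in the primary screen, cut at about 50% in these data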;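 further: plate controls were negative control wells for no effect and 2.5 mM tranylcypromine positive control for full effect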
CD11b adhes inh: blocks human CD11b/CD18 adhesion to fibrinogen. actives 0.54% (n = 93,000). K562 CD11b/CD18 adhesion to fibrinogen, ATPlite luminescence; Mn2+ added to activate the integrin. P05107+P11215. inhibition, % at 10 µM;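 active means primary inhibition of 50% or more at 10 µM, then 40% or more on retest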
CYP2C9 activ: CYP2C9 (human) activation | actives 1.4% (n = 96,000) | AID 1024 | recombinant CYP2C9, luciferin-H conversion, luminescence; stronger effect = higher value; factor 1 = untreated enzyme, 0 = blocked | P11712 | activation factor at 5 µM;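 active means activation factor of 2 or more for CYP2C9 at a 5 µM dose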;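 further: 0 = sulfaphenazole-blocked wells and 1 = vehicle-only wells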
Target sequence (P11712 whole entry, looked up): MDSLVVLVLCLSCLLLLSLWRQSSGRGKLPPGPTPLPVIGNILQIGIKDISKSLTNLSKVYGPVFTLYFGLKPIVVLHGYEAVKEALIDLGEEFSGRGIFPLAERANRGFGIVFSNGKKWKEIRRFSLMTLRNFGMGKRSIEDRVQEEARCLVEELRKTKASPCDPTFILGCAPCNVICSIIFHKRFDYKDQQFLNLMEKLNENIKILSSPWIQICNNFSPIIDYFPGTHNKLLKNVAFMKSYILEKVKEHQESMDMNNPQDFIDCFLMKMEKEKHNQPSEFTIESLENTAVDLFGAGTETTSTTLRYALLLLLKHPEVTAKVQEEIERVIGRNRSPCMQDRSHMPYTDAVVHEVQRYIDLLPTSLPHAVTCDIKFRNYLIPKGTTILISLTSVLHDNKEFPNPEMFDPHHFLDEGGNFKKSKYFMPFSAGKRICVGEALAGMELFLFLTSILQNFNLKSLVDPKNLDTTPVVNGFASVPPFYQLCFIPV
Mac1 fbg enh: enhancers of human CD11b/CD18 binding to fibrinogen | actives 0.07% (n = 93,000) | activation, % at 10 µM | K562 CD11b/CD18 adhesion to fibrinogen, ATPlite luminescence;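 active means 10 µM primary screen giving 50% or more activity, confirmed by 40% or more on retest at that dose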
CYP2C9 inhib: blocks human cytochrome P450 2C9 | P11712 | CYP2C9 Supersomes, luciferin-H conversion, luminescence | inhibition, % at 5 µM | actives 20% (n = 96,000);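 active means blocking of liver enzyme CYP2C9 beyond about 50% at 5 µM, limit read from the data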
CYP2C19 act: cytochrome P450 2C19 (human) activation; P33261; recombinant CYP2C19, luciferin-H EGE luminescence; stronger effect = higher value; 0 = fully inhibited enzyme, 1 = untreated enzyme; activation factor at 5 µM; 96,000 tested, under 10 active; AID 1025;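 active means activation factor of at least 2 at 5 µM in the primary screen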;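 further: 0 = wells with 2.5 mM tranylcypromine and 1 = vehicle-only wells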
* = called active by the depositor; nt = no result shown. A selection: hits, their analogues and other compounds. The true share with any hit is near 28%.

SMILES | CYP2C19 inh | CD11b adhes inh | CYP2C9 activ | Mac1 fbg enh | CYP2C9 inhib | CYP2C19 act
Fc1ccc(-c2nnn(Cc3nc4ccccc4s3)n2)cc1 | 89* | -9 | 0.7 | 3 | 33 | 0.1
COc1ccc(CCNC(=O)c2ccncc2)cc1OC | 64* | nt | 0.6 | nt | 43 | 0.4
CCOC(=O)c1ccccc1NS(=O)(=O)c1ccc(OCC)cc1 | 70* | 16 | 0.6 | -5 | 40 | 0.3
Cc1cc(C)nc(SCC(=O)Nc2ncc(C(F)(F)F)cc2Cl)n1 | nt | -7 | nt | 3 | nt | nt
Cc1ccc(CNC(=O)Cn2c(=O)oc3ccccc32)o1 | 24 | -3 | 1 | -1 | 0 | 0.8
CSc1nc2ccc(NC(=O)C3CC(=O)N(Cc4ccccc4)C3)cc2s1 (centres undefined) | 16 | -10 | 0.7 | 2 | 33 | 0.8
O=C(c1ccccc1NS(=O)(=O)c1cccs1)N1CCCC1 | 8 | -7 | 0.9 | -2 | 9 | 0.9
COCCN1Cc2cccc(C(=O)Nc3cccnc3)c2C1=O | 12 | -14 | 0.8 | 2 | 23 | 0.9
CC(C)(C)c1ccc(S(=O)(=O)NCC(=O)Nc2sc3c(c2C(N)=O)CCCC3)cc1 | 6 | 6 | 0.4 | 1 | 55* | 0.9
CCCC(=O)Nc1nnc(CC(=O)N2CCCC2)s1 | 5 | -18 | 1.2 | -2 | -21 | 0.9
COc1ccc(OC)c(S(=O)(=O)n2nc(-c3ccccc3)cc2N)c1 | 24 | -3 | 0.6 | -3 | 39 | 0.8
OC1(c2cn(Cc3ccccc3)nn2)CCCCC1 | 10 | -10 | 1.1 | -2 | -5 | 0.9
O=C(O)C1CCCN1S(=O)(=O)c1cc(Cl)ccc1Cl (centres undefined) | 5 | 18 | 2.2* | -2 | -116 | 0.9
CC(C)OC(=O)c1c(F)c(F)c(N2CCOCC2)c(F)c1F | 51* | -1 | 1 | 2 | -2 | 0.5
Nc1nc(SCC(=O)NCCC(c2ccccc2)c2ccccc2)n[nH]1 | 96* | -2 | 0.3 | 1 | 71* | 0
Cc1ccc(C)n1-c1ccc(-n2cnnn2)cc1 | 74* | -18 | 0.8 | 34 | 20 | 0.3
Nn1c(=O)c2ccccc2n2c(SCc3ccccc3)nnc12 | -11 | -6 | 1 | 5 | 0 | 1.1
C(=N\n1cnnc1)/c1cccc(Oc2ccccc2)c1 | 77* | -6 | 0.4 | -1 | 57* | 0.2
O=C(Nc1ccccc1F)c1ccc2nc(N3C(=O)CCC3=O)sc2c1 | 27 | -4 | 1 | 2 | 0 | 0.7
Cc1c(NC(=O)CN2CCN(C(=O)c3ccco3)CC2)c(=O)n(-c2ccccc2)n1C | -9 | nt | 1.1 | nt | -5 | 1.1
O=C(CN(Cc1ccc(F)cc1)C(=O)c1ccco1)NCc1ccc(F)cc1 | 83* | -48 | 0.7 | 2 | 26 | 0.2
CCOC(CNC(=O)c1cccn2c(=O)c3cc(Cl)ccc3nc12)OCC | 22 | 10 | 0.3 | -1 | 66* | 0.8
COc1ccccc1N1CCN(C(c2cc3ccc(C)cc3[nH]c2=O)c2nnnn2C2CCCC2)CC1 (centres undefined) | 72* | -10 | 0.1 | 0 | 91* | 0.3
CCCOc1ccc(C2C(=O)N(C3CCCCCC3)CC(=O)N2Cc2ccco2)cc1OC (centres undefined) | 4 | 3 | 0.7 | -1 | 27 | 1
Cc1ccc(NC2=NCCCCC2)cc1 | 5 | -4 | 0.8 | 0 | 20 | 1
SMILES | CYP2C19 inh | CD11b adhes inh | CYP2C9 activ | Mac1 fbg enh | CYP2C9 inhib | CYP2C19 act
COc1cc(CNCCSc2nnnn2C)cc(Br)c1OCc1ccccc1F | 68* | 2 | 0.9 | 2 | 9 | 0.3
CCCCOCCCNC1=NCCCCC1 | -1 | -14 | 1 | 2 | 0 | 1
CCCC(=O)Nc1nn(CCC)c2nc3ccccc3cc12 | 24 | 14 | 0.5 | -7 | 49 | 0.8
COc1ccccc1/C=C/C(=O)OCC(=O)Nc1cc(C(F)(F)F)ccc1N1CCOCC1 | nt | 29 | nt | 5 | nt | nt
Cc1noc2nc(-c3cccs3)cc(-c3nnc4n3CCCCC4)c12 | 2 | 1 | 0.9 | -2 | 14 | 1
CCn1ncc(C2=NOC(C(=O)NCc3ccccc3)C2)c1C (centres undefined) | 57* | 22 | 0.8 | -5 | 23 | 0.4
CC(C)O/C(=N\S(=O)(=O)c1ccc(Cl)cc1)c1ccccc1 | 95* | 7 | 0 | -6 | 95* | 0
O=C(Oc1ccc2ccccc2c1Br)N1CCCCCC1 | -9 | nt | 1.2 | nt | -24 | 1.1
Cc1ccc(N(CC(=O)Nc2cc(Cl)ccc2Oc2ccccc2)S(C)(=O)=O)cc1C | 99* | -18 | 0 | -1 | 98* | 0
CC(C)(C)NC(=O)C(c1ccncc1)N(C(=O)Cn1nnc(-c2cccs2)n1)C1CCCCC1 (centres undefined) | 69* | -10 | 0.2 | 5 | 76* | 0.3
COc1ccccc1OCC(=O)NCc1cccs1 | 59* | 0 | 0.9 | -4 | 9 | 0.4
Cn1c(=O)n(C)c2cc(NC(=O)CSc3nnc(-c4ccccc4O)n3-c3ccccc3)ccc21 | 6 | 11 | 0.8 | 26 | 25 | 0.9
CC(=O)Oc1ccc(C(=O)[C@H]2[C@H]3C(=O)N(c4ccc5ccccc5c4)C(=O)[C@H]3[C@@H]3C=CC=NN32)cc1 | nt | 56 | nt | 5 | nt | nt
Cc1ccc(SCCNC(=O)c2ccc(C)c(S(=O)(=O)Nc3cccc(C)c3)c2)cc1 | 62* | 4 | 0.3 | -8 | 71* | 0.4
CCC(C)N1C(=O)CCC1C(=O)NCc1ccc2c(c1)OCO2 (centres undefined) | 0 | -21 | 1 | 2 | 0 | 1
Cc1cc(C)c(OCC(=O)Nc2cccc(NC(=O)c3ccco3)c2)c(Br)c1 | 96* | 25 | 0.3 | -5 | 74* | 0
Cc1ccc(S(=O)(=O)N2CCC(C(=O)Nc3nnc(C4CCCC4)s3)CC2)cc1 | 5 | 15 | 1 | 1 | 3 | 1
Clc1cccc(Nc2c3c(nc4ncnn24)CCC3)c1 | 60* | -54 | 0.9 | 0 | 15 | 0.4
CC1(C)CC(=O)C(C(=S)Nc2ccccc2)=C(NCCN2CCOCC2)C1 | 12 | 0 | 1 | -1 | 1 | 0.9
COc1nnc(-c2ccc(N3CCCCC3)c(NC(C)=O)c2)c2ccccc12 | 54* | -6 | 0.3 | 6 | 66* | 0.5
Cc1ccc(S(=O)(=O)N(C)CC(=O)Nc2cccc(C)n2)cc1 | 23 | -9 | 1.3 | 2 | -25 | 0.8
COc1ccc(-c2nnc(SCC(=O)NCc3ccco3)o2)cc1 | 65* | -7 | 1.3 | 3 | -30 | 0.3
C#CC1(O)CC(C)NCC1(C)CCC#N (centres undefined) | -8 | -6 | 1 | -3 | -1 | 1.1
